The whole screen tested about 260,000 compounds, of which about 150 (0.058%) were called active. Calls come from the whole dose curve; as a rule, active = well fitted inhibition curve with a large enough effect; inconclusive = small, poorly fitted or top-dose-only effect; inactive = no such curve, though single readings can be large or run the other way. The sample as a whole holds a higher share of actives than the screen did.
Target: Pyruvate kinase PKM (Homo sapiens) (UniProt P14618)
Assay: qHTS Assay for Inhibitors of Human Muscle isoform 2 Pyruvate Kinase; note: nearly all actives have a fitted effect of over 60% in size;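 for activity change, negative = inhibition: plate controls were uninhibited enzyme wells for no effect and no-enzyme wells for full effect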
Conditions: purified PKM2, ATP generation, Kinase-Glo luminescence; series mostly up to 57.5 µM; activity change, negative = inhibition: at the top concentration
Experimental: NIH Chemical Genomics Center [NCGC] Matthew G. Vander Heiden, M.D., Ph.D. [Harvard Medical School, 77 Avenue Louis Pasteur, Boston, MA 02115] […] ATP generation was detected in a coupled reaction by luciferase-mediated luminescence, an ATP-dependent process. […] The enzyme was assayed at an intermediate level of activity to screen for both inhibitors and activators.
NCGC Assay Protocol Summary: Three uL of substrate mix (at r.t.) in assay buffer (50 mM Imidazole pH7.2, 50 mM KCl, 7 mM MgCl2, 0.01% Tween 20, 0.05% BSA) was dispensed into white solid bottom 1,536 well microtiter plates so that the final concentrations of substrates in the assay were 0.1 mM ADP and 0.5 mM PEP. 23 nL of compound were delivered by a pin tool and 1 uL of enzyme mix in assay buffer (4 degree Celsius) was added. Plates were incubated at room temperature for 1 hour. Two uL of detection mix (Kinase-Glo, Promega; at 4 degree Celsius protected from light) was added and luminescence read by a ViewLux (Perkin Elmer) at 5 second exposure/plate. Data were normalized to the uninhibited and AC100 inhibition (no enzyme). To monitor activation, the first column contained a titration of the activator, NCGC00031955-01 (16-point 1:2 dilutions in duplicate starting at 57 uM) and the first 16 rows of column 4 contained 57 uM of NCGC00031955-01.
Potency is the fitted concentration of half-maximal effect.

Chain of Pyruvate kinase PKM (Homo sapiens) (P14618 whole entry, looked up, canonical isoform): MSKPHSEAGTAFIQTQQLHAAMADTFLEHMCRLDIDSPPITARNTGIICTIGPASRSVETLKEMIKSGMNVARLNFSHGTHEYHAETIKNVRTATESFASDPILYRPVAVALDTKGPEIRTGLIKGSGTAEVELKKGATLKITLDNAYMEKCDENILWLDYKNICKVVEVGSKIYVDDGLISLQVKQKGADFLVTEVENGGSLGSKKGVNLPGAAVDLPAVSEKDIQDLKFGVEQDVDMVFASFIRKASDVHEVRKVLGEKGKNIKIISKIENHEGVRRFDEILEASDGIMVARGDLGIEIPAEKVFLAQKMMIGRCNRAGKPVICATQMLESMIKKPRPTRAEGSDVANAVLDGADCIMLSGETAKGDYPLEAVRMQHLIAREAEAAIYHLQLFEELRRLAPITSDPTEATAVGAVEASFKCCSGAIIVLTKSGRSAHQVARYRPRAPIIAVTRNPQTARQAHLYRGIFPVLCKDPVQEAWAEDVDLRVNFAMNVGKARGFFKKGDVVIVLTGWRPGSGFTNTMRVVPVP

Activity change, negative = inhibition, inactive:
O=C(Cn1c(COc2ccccc2)nc2ccccc21)Nc1cc(Cl)c(Cl)cc1Cl 4.1%, Cc1cc(C)n(CCC(=O)N2CCN(S(=O)(=O)c3ccc(C)c(C)c3)CC2)n1 37.7%, COc1ccc(CS(=O)/C(Cl)=C(/Cl)C(=O)Nc2ccc(OC)nc2)cc1 (stereo not drawn) 42.8%, CSc1nc2ccc(S(=O)(=O)N3CCc4ccccc43)cc2s1 68.6%, CN(C)c1nc(N)nc(CSc2nnnn2-c2cccc3ccccc23)n1 42.7%, N#Cc1c2c(c(N3CCN(CCO)CC3)n3c1nc1ccccc13)CCCC2 -3.81%, O=S(=O)(c1ccc(Br)cc1)c1nc(-c2ccccc2)oc1NCc1cccnc1 41.4%, Nc1cccc(S(=O)(=O)Nc2ccc(SC(F)F)cc2)c1 131%, Cc1cc(-c2ccc(/C=N/n3cnnc3)o2)c([N+](=O)[O-])cc1C 36.9%, S=c1nc(C23CC4CC(CC(C4)C2)C3)nc2sccn12 -3.34%, O=C(c1ccc(-c2ccccc2)cc1)C1CCCN(C(=O)c2cncs2)C1 (stereo not drawn) 71.3%, O=c1c2ccccc2nnn1CSc1nnnn1-c1ccccc1 84.3%, O=C(NCc1ccco1)c1cccn2c(=O)c3c4c(sc3nc12)CCCC4 112%, COc1cccc(NC(=O)CSc2nnc(Cc3ccc(OC)c(OC)c3)o2)c1 65.6%, Cn1c2ccccc2c(=O)c2c(=O)n(Cc3ccco3)c(COc3ccccc3)nc21 40.6%, Cc1ccnc(Nc2nc3ccccc3s2)n1 71.4%, O=C(NCCN1C(=O)S/C(=C\c2cccnc2)C1=O)c1ccc(S(=O)(=O)N2CCCC2)cc1 46.1%, Cc1ccnc(-n2sc3ccccc3c2=O)n1 19.8%, CC(C)NC(=O)CCCn1c(=S)[nH]c2cc3c(cc2c1=O)OCO3 56.3%, O=C(Cn1nc(CNc2ccc(Cl)cc2)[n+]2c1CCCCC2)c1ccc(Cl)cc1 36.3%, Cc1ccc(NC(=O)c2cc(-c3ccc(C)o3)nc3ccccc23)nc1 41.8%, CCOc1cccc2c1OC1(CCCCC1)N1N=C(c3cccnc3)CC21 (stereo not drawn) 31.1%, O=S(=O)(c1ccc(F)cc1)N1CCN(C(=S)NC2CCCC2)CC1 47.7%, Cc1cc(C(=O)N/N=C/c2ccccc2[N+](=O)[O-])c(C)o1 45.8%, Cc1ccccc1CN1C[C@@H]2C[C@@H](c3cn(C)nc3-c3ccccc3)N3CCC[C@@]23C1=O 83.1%, CSc1ccc(/C=N\NC(=O)COc2ccc(Cl)cc2Br)cc1 21.9%, Cn1c(SCC(=O)Nc2cccc(O)c2)nnc1-c1ccc(S(=O)(=O)N2CCOCC2)cc1 46.7%, Cc1ccccc1-n1nc(C)c2c1N=C1C(Cl)=CC(Cl)=CN1C2c1ccc(C(=O)O)cc1 (stereo not drawn) 34.7%, Cn1c(=O)c2c(nc(SCCNS(=O)(=O)c3ccccc3)n2C)n(C)c1=O 55.3%, O=C(NC1=NCCS1)[C@H](Cc1ccccc1)N1C(=O)c2ccccc2C1=O 46.9%, CN(C(=O)CSc1nnc(N)s1)c1c(N)n(Cc2ccccc2)c(=O)[nH]c1=O 36.5%, Cc1ccc(NC(=O)OCCNC(=O)c2ccncc2)cc1 59.5%, Cc1ccc(-c2cc(C(=O)N/N=C/C=C/c3ccco3)c3ccccc3n2)cc1C 30.4%, COc1ccc(-c2nnc(SC(C)C#N)o2)cc1 (stereo not drawn) 48.4%, Cc1ccc(S(=O)(=O)N2CCN(Cc3cccc(C)c3O)CC2)cc1 51.6%, Cc1ccc(-c2nc(SCC(=O)Nc3ccccc3OC(F)F)c3c(C)c(C(=O)O)sc3n2)cc1 42.3%, Cc1nc(SCC(=O)N2CC(=O)Nc3ccccc32)c2c(C)c(C)sc2n1 63%, COc1ccc(-c2nnn(CC(=O)N(CCO)C(C(=O)NC3CCCC3)c3ccc(F)cc3)n2)cc1 (stereo not drawn) -23.3%, CN(C(=O)COC(=O)c1cc(-c2ccco2)nc2ccccc12)C1CCS(=O)(=O)C1 (stereo not drawn) 65.5%, CC(C)CCn1cnc2c1c(=O)n(CC(=O)NC(N)=O)c(=O)n2Cc1ccccc1 40.9%, COc1ccc(OC)c(Nc2nc(-c3ccc(O)c(O)c3)cs2)c1 36.2%, COc1ccc(COCCN2CCN(S(=O)(=O)c3ccccc3)CCC2=O)cc1 44.4%, COC(=O)c1[nH]c2ccccc2c1NS(=O)(=O)c1ccc(OC)cc1OC 32.8%, O=C(CSc1nnc(-c2cccs2)n1Cc1ccccc1)N1CCc2ccccc2C1 147%, CCN(/N=C/c1ccccc1)c1cc(=O)n(C)c(=O)[nH]1 49.7%, CCn1c(SCC(=O)N/N=C/C=C/c2ccccc2[N+](=O)[O-])nnc1-c1ccccc1 37.3%, Cc1noc(C)c1S(=O)(=O)Nc1ccc(C(=O)N2CCN(c3ccc(F)cc3)CC2)cc1 51%, Cc1ccc(O)c(CNc2nc3ccccc3[nH]2)c1 -0.191%, Cc1ccccc1-c1nnn(CC(=O)c2ccc(S(=O)(=O)N3CCCC3)cc2)n1 216%, Cc1ccc(CCC(=O)Nc2ncc(Cc3cc(Cl)ccc3Cl)s2)o1 35.6%, COCc1cc(=O)[nH]c(SC)n1 -4.32%

Potency, active:
COc1cccc(/C=N\NC(=O)C2=NNC(=O)C2C)c1O (stereo not drawn) 17.8 µM, Cc1ccnc(NC(=O)c2ccoc2C)c1 14.1 µM
